35 molecules from PubChem BioAssay can be followed below.

The nature of assay [1]: liver-stage malaria parasite growth inhibition, primary screen, cell-based, HepG2, luciferase luminescence, HepG2 viability (AID 624349).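 Note: 100% = mean of DMSO negative control wells on the same plate.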 To be noted: P. berghei liver stage in HepG2, luciferase luminescence, concentration not given here; parasite load remaining: stronger effect = lower value; viability: measured here: HepG2 viability without parasites.
Assay [2] is described as follows: stimulators of nuclear beta-catenin in C2C12, primary screen, imaging, WNT3A-conditioned medium, mouse C2C12, NPC library (AID 1117326; in the data active = nuclear beta-catenin stimulation mostly above about 4.2%, no sharp cut-off; inactive = mostly below about 10%). As to conditions: stronger effect = higher value.

Where “and” joins values, the source holds several entries; their conditions need not be identical. Identical values can stand only once. Where a structure was tested more than once in an assay, its records may differ in their call. Calls of active or inactive are those of the source. Cut-off read from the data, not from the text of the source, unless noted: active = parasite load remaining mostly below about 12% (no sharp cut-off); inactive = mostly above about 10%.

A word on the viability: it is a read-out of living cells in per cent, often relative to untreated cells. Take `Nc1ccc(S(=O)(=O)Nc2ccc(Cl)nn2)cc1`: in assay [1], the parasite load remaining is 128% (inactive) and 127% (inactive) and 54.3% (inactive); the viability is 105% and 69.3% and 92.4%. Further, the nuclear beta-catenin stimulation in assay [2] (at 10 µM) was 3.3% (inactive). The nuclear beta-catenin stimulation in assay [2] (stimulation, at 2 µM) worked out at 4.5%.
Turning to `COc1ncnc(NS(=O)(=O)c2ccc(N)cc2)c1OC`, in assay [1], the parasite load remaining is 74.2% (inactive) and 31.5% (inactive) and 37.8% (inactive); the viability was 68.7% and 97% and 73.5%. In assay [2] (at 10 µM), the nuclear beta-catenin stimulation is 4.7% (inactive). Also, in assay [2] (stimulation, at 2 µM), the nuclear beta-catenin stimulation was determined as 3.5%.
Turning to `Nc1ncnc2c1ncn2[C@@H]1O[C@H](COP(=O)(O)O)[C@@H](O)[C@H]1O`, in assay [1], the parasite load remaining is 75.5% (inactive) and 87.1% (inactive). Moreover, the viability in assay [1] was 125% and 81%. Moreover, the nuclear beta-catenin stimulation was 2.4% (inactive) in assay [2] (at 10 µM) and 3.8% in assay [2] (stimulation, at 2 µM).
For the molecule `O=C(O)c1ccccc1C(=O)Nc1ccc(S(=O)(=O)Nc2nccs2)cc1`, in assay [1], the parasite load remaining was 89% (inactive) and 53.5% (inactive) and 22.8% (inactive). In assay [1], the viability is 103% and 81.4% and 87.5%. The nuclear beta-catenin stimulation in assay [2] (at 10 µM) was 0.8% (inactive); in assay [2] (stimulation, at 2 µM) it was 0.7%.
With `Nc1c2ccccc2nc2ccccc12`, the parasite load remaining in assay [1] is 23.3% (inactive) and 22.9% (inactive). Besides, the viability in assay [1] is 78.7% and 67.3%. The nuclear beta-catenin stimulation is 21.1% (inactive) in assay [2] (at 10 µM) and 0.1% in assay [2] (stimulation, at 2 µM).
Turning to `CC(C)NCC(O)c1ccc2ccccc2c1` (stereo not given), in assay [1], the parasite load remaining was 115% (inactive) and 166% (inactive) and 45.3% (inactive); the viability was 75% and 89% and 106%. In addition, in assay [2] (at 10 µM), the nuclear beta-catenin stimulation is 0.7% (inactive). For the same molecule, the nuclear beta-catenin stimulation in assay [2] (stimulation, at 2 µM) was -1.4%.
For `COc1cnc(NS(=O)(=O)c2ccc(N)cc2)nc1`, in assay [1], the parasite load remaining was 75.1% (inactive) and 108% (inactive) and 64.2% (inactive); the viability is 93.4% and 66.1% and 87.2%. Besides, the nuclear beta-catenin stimulation in assay [2] (at 10 µM) was 0.2% (inactive). For the same molecule, the nuclear beta-catenin stimulation in assay [2] (stimulation, at 2 µM) turned out to be 2%.
As to `O=C1c2c(O)cccc2Cc2cccc(O)c21`, in assay [1], the parasite load remaining was 94% (inactive) and 68.1% (inactive); the viability is 73% and 78.8%. The nuclear beta-catenin stimulation in assay [2] (at 10 µM) is -3.3% (inactive). In addition, the nuclear beta-catenin stimulation in assay [2] (stimulation, at 2 µM) was -2%.
`Nc1ccc(S(N)(=O)=O)cc1`: in assay [1], the parasite load remaining is 105% (inactive) and 77.1% (inactive) and 50.7% (inactive); the viability is 101% and 73.5% and 90.2%. In assay [2] (at 10 µM), the nuclear beta-catenin stimulation was 0.6% (inactive). The nuclear beta-catenin stimulation in assay [2] (stimulation, at 2 µM) stood at 0.5%.
For the molecule `Cc1ccc(C(=O)C(C)CN2CCCCC2)cc1` (stereo not given), in assay [1], the parasite load remaining was 97.6% (inactive) and the viability stood at 70.5%. For the same molecule, in assay [2] (at 10 µM), the nuclear beta-catenin stimulation is 1.5% (inactive). Also, in assay [2] (stimulation, at 2 µM), the nuclear beta-catenin stimulation amounted to 4.3%.
`CN1CCCN=C1COC(=O)C(O)(c1ccccc1)C1CCCCC1` (stereo not given): in assay [1], the parasite load remaining was 69.1% (inactive) and 57.9% (inactive); the viability is 80.4% and 101%. Further, the nuclear beta-catenin stimulation in assay [2] (at 10 µM) was 3% (inactive). The nuclear beta-catenin stimulation in assay [2] (stimulation, at 2 µM) was found to be 1.9%.
Turning to `CCn1cc(C(=O)O)c(=O)c2cnc(N3CCCC3)nc21`, in assay [1], the parasite load remaining is 91.2% (inactive) and 141% (inactive); the viability was 104% and 72%. The nuclear beta-catenin stimulation in assay [2] (at 10 µM) was -0.4% (inactive). For the same molecule, in assay [2] (stimulation, at 2 µM), the nuclear beta-catenin stimulation was found to be 1.2%.
Take `CC(C)N=C(N)/N=C(\N)Nc1ccc(Cl)cc1`: in assay [1], the parasite load remaining was 38.3% (inactive) and -0.12% (active). In addition, the viability in assay [1] is 66.1% and 93.4%. The nuclear beta-catenin stimulation was 1.1% (inactive) in assay [2] (at 10 µM) and 0.3% in assay [2] (stimulation, at 2 µM).
Take `CNC[C@H](O)[C@@H](O)[C@H](O)[C@H](O)CO`: in assay [1], the parasite load remaining is 64.5% (inactive) and the viability was found to be 224%. In addition, the nuclear beta-catenin stimulation in assay [2] (at 10 µM) was -1.8% (inactive). Also, the nuclear beta-catenin stimulation in assay [2] (stimulation, at 2 µM) was -1.1%.
As to `CO[C@@H]1[C@@H](OC(N)=O)[C@@H](O)[C@H](Oc2ccc3c(O)c(NC(=O)c4ccc(O)c(CC=C(C)C)c4)c(=O)oc3c2C)OC1(C)C`, the parasite load remaining in assay [1] is 96.3% (inactive) and 84% (inactive). The viability in assay [1] was 73.9% and 88.8%. Also, the nuclear beta-catenin stimulation is -0.7% (inactive) in assay [2] (at 10 µM) and 1.5% in assay [2] (stimulation, at 2 µM).
As to `O=C(COc1ccc(Cl)cc1)N1CCN(Cc2ccc3c(c2)OCO3)CC1`, the parasite load remaining in assay [1] is 33.6% (inactive) and 155% (inactive) and 109% (inactive). In assay [1], the viability was 49.1% and 91.8% and 89.5%. The nuclear beta-catenin stimulation in assay [2] (at 10 µM) is 1% (inactive); in assay [2] (stimulation, at 2 µM) it was -0.3%.
In the case of `CC(C)(C)CC(C)(C)c1ccc(O)c(Cc2ccc(Cl)cc2Cl)c1`, the parasite load remaining in assay [1] is 157% (inactive). For the same molecule, in assay [1], the viability came out at 83.5%. Besides, the nuclear beta-catenin stimulation in assay [2] (at 10 µM) is 0.1% (inactive); in assay [2] (stimulation, at 2 µM), 6.3%.
Turning to `O=C(O)c1cc(=O)c2ccccc2o1`, in assay [1], the parasite load remaining was 136% (inactive) and the viability worked out at 95.8%. The nuclear beta-catenin stimulation in assay [2] (at 10 µM) was -0.2% (inactive). In addition, in assay [2] (stimulation, at 2 µM), the nuclear beta-catenin stimulation was determined as 0.2%.
Take `OC[C@H]1O[C@@H](O[C@@H]2[C@@H](CO)O[C@](O)(CO)[C@H]2O)[C@H](O)[C@@H](O)[C@H]1O`: the parasite load remaining in assay [1] was 106% (inactive) and 22.7% (inactive). In addition, in assay [1], the viability is 76.4% and 96.6%. Moreover, the nuclear beta-catenin stimulation in assay [2] (at 10 µM) was 2.4% (inactive); in assay [2] (stimulation, at 2 µM), 1.6%.
Take `CCCCCCOc1ccccc1C(N)=O`: in assay [1], the parasite load remaining is 151% (inactive). In assay [1], the viability came out at 88.6%. The nuclear beta-catenin stimulation in assay [2] (at 10 µM) was 2.2% (inactive); in assay [2] (stimulation, at 2 µM), -1%.
The corresponding values for `Oc1c(Br)cc(Br)c2cccnc12` are 81.4% (inactive), 68.8%, 4.7% (inactive) and 0.1%.
Consider `Nc1ncnc2nc[nH]c12`, for which the parasite load remaining in assay [1] was 110% (inactive) and 37.4% (inactive). Besides, the viability in assay [1] is 91.6% and 128%. The nuclear beta-catenin stimulation is -2.6% (inactive) in assay [2] (at 10 µM) and -0.4% in assay [2] (stimulation, at 2 µM).
`Nc1ccc(S(=O)(=O)Nc2cnc3ccccc3n2)cc1`: in assay [1], the parasite load remaining is 113% (inactive) and 43.6% (inactive). The viability in assay [1] is 98.9% and 97%. For the same molecule, the nuclear beta-catenin stimulation in assay [2] (at 10 µM) is -0.3% (inactive); in assay [2] (stimulation, at 2 µM), 0.7%.
On to `OC[C@H]1O[C@@H](Oc2ccc(O)cc2)[C@H](O)[C@@H](O)[C@@H]1O`, for which, in assay [1], the parasite load remaining was 102% (inactive) and the viability amounted to 72.2%. Besides, in assay [2] (at 10 µM), the nuclear beta-catenin stimulation is -2.1% (inactive). Moreover, the nuclear beta-catenin stimulation in assay [2] (stimulation, at 2 µM) was 1%.
On to `CCOC(=O)NNc1nncc2ccccc12`, for which, in assay [1], the parasite load remaining is 44.2% (inactive) and 101% (inactive) and 89.6% (inactive). Moreover, the viability in assay [1] is 43.6% and 65.7% and 90.2%. Moreover, the nuclear beta-catenin stimulation is 3.8% (inactive) in assay [2] (at 10 µM) and 5.1% in assay [2] (stimulation, at 2 µM).
As for `Cc1cc2cc3c(C)cc(=O)oc3c(C)c2o1`, the parasite load remaining in assay [1] was 179% (inactive) and 284% (inactive) and 171% (inactive). Further, the viability in assay [1] was 95.9% and 75.4% and 91.9%. Further, the nuclear beta-catenin stimulation is 2.9% (inactive) in assay [2] (at 10 µM) and 0.1% in assay [2] (stimulation, at 2 µM).
Turning to `CC(=O)OCC(COC(C)=O)OC(C)=O`, in assay [1], the parasite load remaining is 142% (inactive) and 56.1% (inactive); the viability is 73.5% and 86.5%. In assay [2] (at 10 µM), the nuclear beta-catenin stimulation was 0.2% (inactive). In addition, the nuclear beta-catenin stimulation in assay [2] (stimulation, at 2 µM) turned out to be 3.4%.
As to `CC(=O)Oc1cccc(O)c1`, the parasite load remaining in assay [1] was 139% (inactive) and 53% (inactive). Further, the viability in assay [1] was 92.8% and 100%. Further, the nuclear beta-catenin stimulation was 0.7% (inactive) in assay [2] (at 10 µM) and 2% in assay [2] (stimulation, at 2 µM).
Regarding `CN(C)c1ccc2nc3ccc(=[N+](C)C)cc-3sc2c1`, in assay [1], the parasite load remaining is 0.205% (inactive) and the viability was 47.9%. For the same molecule, the nuclear beta-catenin stimulation in assay [2] (at 10 µM) is 3.1% (inactive). In addition, the nuclear beta-catenin stimulation in assay [2] (stimulation, at 2 µM) was found to be 2.2%.
As to `COc1ccc(NS(=O)(=O)c2ccc(N)cc2)nn1`, in assay [1], the parasite load remaining was 118% (inactive) and 103% (inactive) and 48% (inactive). In assay [1], the viability was 101% and 69.5% and 83.6%. Moreover, the nuclear beta-catenin stimulation is -1.8% (inactive) in assay [2] (at 10 µM) and 2.2% in assay [2] (stimulation, at 2 µM).
With `CN1CCC(=C2c3ccccc3Sc3ccccc32)CC1`, in assay [1], the parasite load remaining is 16.9% (inactive) and 99.5% (inactive) and 91.2% (inactive). For the same molecule, the viability in assay [1] was 43.6% and 70.3% and 91.9%. Moreover, the nuclear beta-catenin stimulation is -0.1% (inactive) in assay [2] (at 10 µM) and 1.3% in assay [2] (stimulation, at 2 µM).
Regarding `CC(=O)OC/C=C(C)/C=C/C=C(C)/C=C/C1=C(C)CCCC1(C)C`, in assay [1], the parasite load remaining was 135% (inactive) and 40.4% (inactive); the viability was 96.6% and 98.5%. The nuclear beta-catenin stimulation in assay [2] (at 10 µM) is 3.8% (inactive). For the same molecule, the nuclear beta-catenin stimulation in assay [2] (stimulation, at 2 µM) is 3.9%.
As to `CCCOc1ccc2nc(NC(=O)OC)[nH]c2c1`, in assay [1], the parasite load remaining was 150% (inactive) and 18.1% (inactive) and 53.4% (inactive); the viability is 91% and 99.5% and 84%. Further, the nuclear beta-catenin stimulation in assay [2] (at 10 µM) was 77% (active). Also, the nuclear beta-catenin stimulation in assay [2] (stimulation, at 2 µM) stood at 60.9%.
In the case of `Cc1ccnc(NS(=O)(=O)c2ccc(N)cc2)n1`, the parasite load remaining in assay [1] is 74% (inactive) and 287% (inactive) and 42.8% (inactive). Besides, in assay [1], the viability was 92.3% and 68.7% and 98.8%. In addition, the nuclear beta-catenin stimulation is 3.8% (inactive) in assay [2] (at 10 µM) and 1.5% in assay [2] (stimulation, at 2 µM).
`C=C1c2cccc(O)c2C(O)=C2C(=O)[C@]3(O)C(O)=C(C(N)=O)C(=O)[C@@H](N(C)C)[C@@H]3[C@@H](O)[C@H]12`: in assay [1], the parasite load remaining is 89.4% (inactive) and 160% (inactive) and 38% (inactive). In addition, the viability in assay [1] is 79.4% and 68.3% and 93.9%. Also, the nuclear beta-catenin stimulation in assay [2] (at 10 µM) is 3.6% (inactive); in assay [2] (stimulation, at 2 µM), 2.7%.
